These results are taken from PubChem BioAssay (NCATS).

Records with an inconclusive call do not appear. Calls of active or inactive are those of the source. Unless noted, calls follow the shape of the dose curve; as a rule, active = well fitted curve in the direction sought with a large enough effect; inconclusive = small, poorly fitted or top-dose-only effect, or another doubt; inactive = no such curve, though single readings can be large; an effect the other way counts as inactive or inconclusive.

A short description of test [1]: qHTS profiling of the MIPE4 collection as inhibitors of Plasmodium falciparum (DD2) proliferation (AID 743345; call rule not given here). The settings on record: P. falciparum Dd2 in erythrocytes, SYBR Green DNA, 72 h; at 28.5 µM (top of the series) unless noted. Summed up: (§1)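 Erythrocytes infected with P. falciparum (0.3% parasitemia, 2.5% hematocrit) incubated with compounds 72 h at 37 C, 5% CO2. Lysis with saponin/Triton buffer containing SYBR Green I, overnight at room temperature in the dark; DNA fluorescence (485/535 nm) normalised to 0.29 uM artemisinin and DMSO.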
For orientation: In qHTS, concentration-response curves come from the screen itself.

Test [2] can be described thus: qHTS profiling of the MIPE4 collection as inhibitors of Plasmodium falciparum (DD2) proliferation (Rep 2) (AID 743346; call rule not given here). To be noted: P. falciparum Dd2 in erythrocytes, SYBR Green DNA, 72 h; at 28.5 µM (top of the series) unless noted. The method, boiled down:
as §1

The nature of test [3]: qHTS profiling of the MIPE4 collection as inhibitors of Plasmodium falciparum (HB3) proliferation (AID 743347; call rule not given here;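 also: plate controls were DMSO vehicle wells for no effect and artemisinin wells for full effect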). The settings on record: P. falciparum HB3 in erythrocytes, SYBR Green DNA, 72 h; at 28.5 µM (top of the series) unless noted. The method, boiled down:
as §1

Test [4] in a line: High-throughput drug toxicity screening in the BPDCN cell line Gen2.2 (AID 1224824; call rule not given here;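 also: cells exposed to compounds for 48 h before reading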). To be noted: Gen2.2 BPDCN cells; at 45.8 µM (top of the series) unless noted. The method, boiled down: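 Gen2.2 cells (500/well) in phenol red-free RPMI with 10% FBS were exposed to compounds for 48 h at 37 °C, 5% CO2. Viability was read by CellTiter-Glo luminescence and normalized to DMSO (100%) and 9.2 uM bortezomib (0%).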

Test [5] can be described thus: qHTS assay for measurement of the activity of small molecule inhibitors on Zika virus induced Caspase-3 activity in human iPSC derived neural progenitor cells (hNPCs) (AID 1224857). Also: % of control where 0% means no effect; nearly all actives have a fitted effect of over 65% in size. Summed up:
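Values are percent inhibition of virus-induced caspase-3/7 signal, scaled between uninfected cells and ZIKV-infected cells. Infection used 2 FFU/cell for 6 h after 1 h compound exposure.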

Test [6] is described as follows: qHTS Screen of the MIPE 4.0 Collection Against Ewings Sarcoma (RDES) (AID 1259252). Also: nearly all actives have a fitted effect of over 35% in size. Also: potency is read from the fitted curve at half-maximal effect. Summed up:
(§2)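 Here, cells in 5% FBS RPMI were exposed for two days (48 h) to compound dilutions added four hours after plating. ATP-based CellTiter-Glo luminescence measured viability, normalized to vehicle and no-cell blanks.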

Test [7] is described as follows: qHTS Screen of the MIPE 4.0 Collection Against Ewings Sarcoma (EW8) (AID 1259255). Also: nearly all actives have a fitted effect of over 35% in size. Also: potency is read from the fitted curve at half-maximal effect.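 As to viability: 100% = DMSO-treated cells and 0% = medium-only wells without cells.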 Summed up:
as §2

Test [8] is described as follows: qHTS Screen of the MIPE 4.0 Collection Against Ewings Sarcoma (TC32) (AID 1259256). Also: nearly all actives have a fitted effect of over 45% in size. Also: potency is read from the fitted curve at half-maximal effect. The method, boiled down:
as §2

Test [9] can be described thus: qHTS profiling for inhibitors of Plasmodium falciparum (HB3) proliferation (AID 743324).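 Also: 100% = DMSO vehicle wells and 0% = artemisinin-treated control wells.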 The settings on record: Plasmodium falciparum HB3 blood-stage proliferation; at 28.7 µM (top of the series) unless noted. The method, boiled down: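 P. falciparum HB3 grown in erythrocytes (0.3% parasitemia, 2.5% hematocrit final) with compound for 72 h at 37 C, 5% CO2. Parasite DNA detected by SYBR Green after saponin/triton lysis overnight; normalized to 0.29 uM artemisinin and DMSO.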

The nature of test [10]: qHTS profiling of the MIPE4 collection as inhibitors of Plasmodium falciparum (3D7) proliferation (AID 743344; call rule not given here;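 also: scaled between DMSO vehicle wells and 0.29 µM artemisinin as full inhibition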). To be noted: P. falciparum 3D7 in erythrocytes, SYBR Green DNA fluorescence, 72 h; at 28.5 µM (top of the series) unless noted. The method, boiled down:
as §1

Test [11] is described as follows: qHTS assay for measurement of the activity of small molecule inhibitors on Zika virus induced Caspase-3 activity in human astrocytoma cells (AID 1224859).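 Also: plate controls were ZIKV-infected untreated cells for no effect and uninfected cells for full effect.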 The method, boiled down: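 Compound added 1 h pre-infection; ZIKV 2 FFU/cell on SNB-19 cells, 6 h, 37 C/5% CO2. Caspase-Glo 3/7 luminescence; values as % inhibition of ZIKV-induced caspase activity.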
Test [12] in a line: qHTS Screen of the MIPE 4.0 Collection Against Ewings Sarcoma (TC71) (AID 1259253). Also: nearly all actives have a fitted effect of over 40% in size. Also: potency is read from the fitted curve at half-maximal effect. Summed up: as §2
Test [13] is described as follows: Identifying Small Molecule Inhibitors of Pancreatic Cancer Stem Cells (A278, Adherent) (AID 1259361). Also: nearly all actives have a fitted effect of over 35% in size. The method, boiled down:
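Luminescent ATP readout (CellTiter-Glo) quantifies surviving cells after a 48 h drug incubation. Normalization uses DMSO wells as no inhibition and media-only wells as full inhibition; bortezomib served as positive control.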

The nature of test [14]: High-throughput drug toxicity screening in the BPDCN cell line Cal-1 (AID 1224825; call rule not given here). To be noted: Cal-1 BPDCN cell viability, qHTS; at 45.8 µM (top of the series) unless noted. The method, boiled down:
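Exponentially growing Cal-1 cells, 500 per well in phenol red-free RPMI with 10% FBS, were exposed to compounds for 48 h at 37 °C, 5% CO2. Viability was read by CellTiter-Glo luminescence and normalised to DMSO (100%) and 9.2 uM bortezomib (0%).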

Test [15] in a line: qHTS assay to identify small molecule inhibitors of chordoma cells - UCH-1 (AID 1259355). Also: % is scaled to controls: 0 for no effect and ±100 for the full control effect; nearly all actives have a fitted effect of over 55% in size. The method, boiled down: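 Luminescent ATP read-out (CellTiter-Glo, 30min at room temperature) measured viability of UCH-1 cells exposed for 48hr to test drugs at 15 concentrations, co-dosed with a five-agent combination of auranofin, camptothecin, doxorubicin, rubitecan and topotecan.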

For the compound `O=C(O)C1=CC(O)C(O)[C@H](O)C1` (stereo not given in full), the parasite growth remaining, % of DMSO control (lower = more inhibition) in test [1] is 55.1%. The compound further registered a parasite growth, % of control (lower = inhibition) in test [2] of 86.5%. For the same compound, the growth, % of control in test [3] stood at 51.8%. Besides, in test [4], the cell viability, % of control (lower = more cytotoxic) stood at 146%. The Potency entry in [5], in test [6], in [7] and in test [8] was “inactive” throughout.

In the case of `CC(C)Oc1cc(Nc2nc(N[C@@H](C)c3ccc(F)cn3)ncc2Cl)[nH]n1`, in [9], the remaining proliferation (% of control), lower = more inhibition amounted to 3.28%. For the same compound, the parasite growth, % of DMSO control in test [10] is 9.44%. Further, the parasite growth remaining, % of DMSO control (lower = more inhibition) in [1] stood at 10.8%. In [2], this compound registered a parasite growth, % of control (lower = inhibition) of 23.2%. Further, the growth, % of control in [3] was determined as 14.7%. In test [4], the cell viability, % of control (lower = more cytotoxic) amounted to 93%. The Potency result in [5] and in test [11] was “inactive” throughout. Moreover, the Potency in [6] and in [12] was 16.6 µM (active) throughout. In addition, the IC50 (viability decrease) in [13] is 13.2 µM (active).

In test [10], `N#CC(=C1Nc2ccccc2S1)c1ccnc(OCc2ccc(CN3CCOCC3)cc2)n1` came in with a parasite growth, % of DMSO control of 14.1%. Also, in test [1], the parasite growth remaining, % of DMSO control (lower = more inhibition) was 57.9%. For the same compound, in test [2], the parasite growth, % of control (lower = inhibition) came out at 35.2%. The growth, % of control in test [3] was 10.8%. For the same compound, the cell viability, % of control (lower = more cytotoxic) in test [4] is 5.77%. For the same compound, the Potency entry in test [5] and in [11] was “inactive” each time. For the same compound, the Potency is 7.43 µM (active) in [6], 5.26 µM (active) in test [7] and 7.43 µM (active) in test [8].

As to `N#Cc1ccc(Oc2ccc3c(c2)COB3O)cc1`, the parasite growth, % of DMSO control in [10] was determined as 35.7%. The parasite growth remaining, % of DMSO control (lower = more inhibition) in test [1] is 91.9%. The compound further returned a parasite growth, % of control (lower = inhibition) in [2] of 38.3%. In [3], this compound gave a growth, % of control of 24.2%. The cell viability, % of control (lower = more cytotoxic) in test [4] worked out at 210%. The Potency entry in [5], in [11], in test [6] and in test [8] was “inactive” each time.

With `CC(=O)OCC(=O)[C@@]12OC(C)(C)O[C@H]1C[C@H]1[C@@H]3C[C@H](F)C4=CC(=O)C=C[C@]4(C)[C@@]3(F)[C@@H](O)C[C@@]12C`, the parasite growth remaining, % of DMSO control (lower = more inhibition) in [1] was found to be 82.3%. The compound also yielded a parasite growth, % of control (lower = inhibition) in [2] of 35.9%. The compound further showed a viability (% of control) in test [14] of 56.5%. Moreover, the Potency entry in test [5], in test [11], in test [6], in [12], in [7] and in test [8] was “inactive” each time.

Turning to `CCC(=C(c1ccc(O)cc1)c1ccc(OCCNC)cc1)c1ccccc1`, the parasite growth, % of DMSO control in [10] was determined as 5.26%. Also, the parasite growth remaining, % of DMSO control (lower = more inhibition) in [1] turned out to be 15.1%. For the same compound, the parasite growth, % of control (lower = inhibition) in test [2] is 13.1%. In [3], the growth, % of control turned out to be 3.87%. For the same compound, in test [4], the cell viability, % of control (lower = more cytotoxic) was found to be 16.9%. The Potency result in test [5] and in test [11] was “inactive” throughout. For the same compound, the Potency in [12] was 20.9 µM (active); in test [7] it was 26.4 µM (active); in [8], 23.5 µM (active).

As to `Cc1ccccc1-n1c(Cn2nc(-c3cccc(O)c3)c3c(N)ncnc32)nc2cccc(C)c2c1=O`, the parasite growth, % of DMSO control in test [10] was determined as 6.67%. Besides, the parasite growth remaining, % of DMSO control (lower = more inhibition) in test [1] turned out to be 8.31%. This compound also returned a parasite growth, % of control (lower = inhibition) in test [2] of 15%. In addition, the growth, % of control in test [3] was 9.11%. The cell viability, % of control (lower = more cytotoxic) in test [4] was 5.88%. Besides, the Potency entry in test [5] and in test [11] was “inactive” each time. In addition, the Potency in [12] is 9.35 µM (active); in [7] it was 16.6 µM (active).

`Cc1cc2nc3c(=O)[nH]c(=O)nc-3n(CC(O)C(O)C(O)CO)c2cc1C` (stereo not given) came in with a parasite growth, % of DMSO control in [10] of 21.3%. Also, in test [1], the parasite growth remaining, % of DMSO control (lower = more inhibition) is 57.4%. Also, the parasite growth, % of control (lower = inhibition) in test [2] came to 22.3%. The growth, % of control in test [3] is 17.8%. Moreover, the cell viability, % of control (lower = more cytotoxic) in [4] was 77.3%. In addition, the Potency entry in [11], in [6] and in test [7] was “inactive” each time. Moreover, the Potency in [12] is 26.4 µM (active). The outcome in test [15] was inactive.

As to `CC(C)(OCc1nn(Cc2ccccc2)c2ccccc12)C(=O)O`, the parasite growth, % of DMSO control in test [10] was 95.1%. The parasite growth remaining, % of DMSO control (lower = more inhibition) in test [1] was determined as 101%. Moreover, the parasite growth, % of control (lower = inhibition) in test [2] came to 96.9%. Besides, the growth, % of control in [3] was determined as 104%. The cell viability, % of control (lower = more cytotoxic) in test [4] amounted to 148%. For the same compound, the Potency result in [5], in test [11] and in test [7] was “inactive” each time. For the same compound, in [12], the Potency was 7.43 µM (active).
